DAX1 inh-1 = DAX1 (NR0B1) inhibition, primary screen. HEK293T StAR-luciferase reporter, SF-1/DAX-1 repression relief. inhibition, % at 6.8 µM. 1.1% of 370,000 active. AID 652010;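 active = inhibition above the mean over all tested compounds plus 3 SD, cut at about 3.6% in these data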;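 note: 0% = DAX-1 cells with DMSO and 100% = cells lacking DAX-1 with DMSO; higher inhibition means more luminescence from relief of DAX-1 repression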
SMARCA2 activ = increases SMARCA2 function in MMTV reporter cells; MG213 cells, MMTV-luciferase reporter, dexamethasone, overnight; activation, % at 9.1 µM; 1% of 370,000 active; in the data active = activation above about 7.8%;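 note: 0% = vehicle wells and 100% = reference activator wells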
ssDAF12 agonist = activates DAF-12 receptor from parasite S. stercoralis; activation, % at 6.8 µM; HEK293 ssDAF-12/GRIP1 lit1-tk-luc reporter, luminescence; % of 3 µM dafachronic acid response; 1% of 370,000 active;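 active = activation above the mean over all tested compounds plus 3 SD, cut at about 0.9% in these data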;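 note: 0% = DMSO-only wells and 100% = 3 µM delta7-dafachronic acid wells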
hgDAF-12 ag = hgDAF-12 agonism, primary luciferase screen; HEK293 GAL4-hgDAF12 UAS-luciferase reporter, agonist luminescence; normalized to butyrate control; activation, % at 6.8 µM; 1.8% of 370,000 active; AID 687014;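 active = activation above a cutoff set at the mean of all screened compounds plus 3 SD, cut at about 10% in these data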;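 note: 0% = DMSO wells and 100% = sodium butyrate wells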
DAX1 inh-2 = inhibits human nuclear receptor DAX1. inhibition, % at 6.75 µM. 0.99% of 340,000 active. P51843. HEK293 Gal4-DAX1 luciferase reporter, luminescence. AID 504766;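 active = inhibition above the mean over all tested compounds plus 3 SD, cut at about 4.2% in these data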;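 note: 0% = DAX1-transfected cells with DMSO and 100% = empty-vector control cells with DMSO; inhibition shows as a rise in luminescence from relieved DAX1 repression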
Target sequence (P51843 207-470 limits assumed): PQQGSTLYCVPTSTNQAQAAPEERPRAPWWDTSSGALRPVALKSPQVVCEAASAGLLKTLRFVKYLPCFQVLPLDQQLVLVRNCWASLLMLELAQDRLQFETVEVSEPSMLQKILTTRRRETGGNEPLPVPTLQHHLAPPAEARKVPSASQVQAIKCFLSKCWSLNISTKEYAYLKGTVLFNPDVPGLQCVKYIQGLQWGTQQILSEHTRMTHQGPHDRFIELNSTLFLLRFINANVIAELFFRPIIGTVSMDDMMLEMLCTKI
hcDAF12 agonist = activators of H. contortus DAF-12 nuclear receptor | 1.4% of 370,000 active | activation, % at 6.8 µM | HEK293 hcDAF-12 lit1-tk-luc reporter, luminescence; 0% DMSO, 100% Δ7-dafachronic acid;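 active = activation above the mean of all tested compounds plus 3 SD, cut at about 5.5% in these data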;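 note: 100% = response to 3 µM Δ7-dafachronic acid high control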
hgDAF12 ag = confirmation of H. glycines DAF-12 agonists; shares compounds with hgDAF-12 ag; HEK293 GAL4-hgDAF12 luciferase reporter, agonist mode; percent of butyrate response; activation, % at 6.8 µM; 80% of 3,300 active;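 active = mean activation over triplicate wells above the hit cutoff derived from the earlier primary screen, cut at about 11% in these data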;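 note: 0% = DMSO low control and 100% = 2 mM sodium butyrate high control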
LXRb DAF12 ctr = LXR-beta agonism as DAF-12 counter-screen; shares compounds with hgDAF-12 ag; AID 743051; 3,300 tested, under 10 active; HEK293 Gal4-LXR luciferase reporter, 24 h; activation, % at 6.8 µM;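 active = mean activation of the triplicate above a set limit carried over from the primary screen, none filed active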
Target sequence (P55055 whole entry, looked up, the tested form may be a part): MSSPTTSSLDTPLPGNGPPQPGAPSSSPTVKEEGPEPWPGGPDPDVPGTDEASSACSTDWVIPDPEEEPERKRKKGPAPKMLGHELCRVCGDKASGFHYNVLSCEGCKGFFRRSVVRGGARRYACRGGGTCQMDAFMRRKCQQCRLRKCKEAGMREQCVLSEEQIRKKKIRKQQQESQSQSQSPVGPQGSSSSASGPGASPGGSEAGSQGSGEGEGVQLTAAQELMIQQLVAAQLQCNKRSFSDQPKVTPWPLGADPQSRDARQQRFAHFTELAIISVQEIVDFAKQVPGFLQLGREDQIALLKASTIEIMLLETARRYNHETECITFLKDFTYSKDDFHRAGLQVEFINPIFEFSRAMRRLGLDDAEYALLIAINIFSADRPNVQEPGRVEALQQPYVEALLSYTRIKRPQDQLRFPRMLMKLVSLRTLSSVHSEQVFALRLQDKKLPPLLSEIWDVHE
Starred values were filed as active, the others as inactive; x = no result shown. Rows were chosen to be rich in hits. Some 4.8% of all compounds tested hit in one or more screens of this group.

SMILES	DAX1 inh-1	SMARCA2 activ	ssDAF12 agonist	hgDAF-12 ag	DAX1 inh-2	hcDAF12 agonist	hgDAF12 ag	LXRb DAF12 ctr
COc1ccc(/C=N/Nc2nccnc2Cl)c(OC)c1	3.0	5.1	0.3	20.8*	2.4	1.6	12.8*	0.5
CC(C)(C)N1Cc2nnn(Cc3ccccc3)c2-c2ccccc2S1(=O)=O	0.9	-3.5	-1.7	-2.7	x	-0.8	x	x
Cc1ccc(C(=O)N/C(N)=N/c2nc3ccccc3o2)cc1	0.2	1.8	-0.8	2.9	-0.3	-0.9	x	x
Cc1[nH]n(-c2ccccc2)c(=O)c1/C=N/O	-0.3	-1.5	-1.3	-2.3	0.4	0.4	x	x
CN1OC[C@@H]2CN[C@H](c3ccc(N4CCCCC4)cc3)C[C@@H]21	-0.7	-3.5	-0.9	-3.9	x	-1.9	x	x
O=S1(=O)c2c(cccc2N2CCSCC2)Oc2ccccc2CN1Cc1cn(Cc2cccc(C(F)(F)F)c2)nn1	-0.1	-5.4	-1.4	-1.4	x	-3.2	x	x
COc1cc2c(c(OC3OC(CO)C(O)C(O)C3O)c1)C(=O)CC(c1ccc(O)cc1)O2 (configuration not stated)	-0.2	-0.2	-0.9	1.1	x	-0.6	x	x
O=c1[nH]c(/C=C\c2cccc(F)c2)nc(O)c1[N+](=O)[O-]	-0.3	-1.3	-1.2	-0.2	0.9	0.1	x	x
CCOC(=O)c1oc2ccc(CNC3CCCCC3)c(Cl)c2c1C	0.9	0.7	-0.8	1.3	-0.1	-0.9	x	x
C=CCN=Cc1sc2ccc(OCC)cc2c1O	2.7	7.7	-0.3	14.4*	x	5.6*	10.4	0.5
Cc1cc(C)nc(SC(C(=O)O)c2ccccc2)n1 (configuration not stated)	0.0	-3.7	-1.4	0.9	0.3	1.4	x	x
N#Cc1c(NC(=O)c2cnccn2)sc2c1CCCC2	-1.0	2.3	-0.8	14.3*	2.5	4.3	12.8*	0.4
CCOc1ccc(-c2nnc(NC3=NCCCCC3)o2)cc1	1.3	4.7	0.0	14.7*	1.8	2.5	13.1*	0.6
CC1=C(C(=O)Nc2ccccn2)C(c2ccc(Br)cc2)NC(=S)N1 (configuration not stated)	0.8	1.9	-1.0	16.6*	3.1	5.7*	4.9	0.2
CCc1nc(Nc2ccncc2)c2oc3ccccc3c2n1	-0.5	7.4	-0.7	19.3*	0.8	0.7	8.2	0.1
COc1ccc(CNC(=O)CCNS(=O)(=O)c2ccc(Cl)cc2)cc1	-0.2	-3.2	-1.2	1.5	1.4	-0.9	x	x
CN(CC(=O)N1CCCCCC1)S(=O)(=O)c1ccc(Br)s1	0.6	2.6	-0.3	-0.8	x	-0.8	x	x
CCOCCn1c(SCC(=O)OCc2ccccc2)nc2c1c(=O)[nH]c(=O)n2C	3.0	1.1	-0.8	13.5*	0.5	3.8	-0.7	0.0
c1ccc(CSc2ncn(-c3ccccc3)n2)cc1	2.2	3.5	-0.3	13.9*	5.0*	4.5	19.3*	0.7
Cc1ccc(-c2cc(C(=O)N3CCCCCC3)no2)cc1	3.0	2.3	1.3*	14.3*	0.4	5.4	20.7*	1.4
CN(Cc1ccccc1)C(=O)CN1C(=O)NC2(CCCC2)C1=O	-0.6	-0.6	-0.9	2.5	-0.3	1.3	x	x
CCOC(=O)[C@@]12CN(C(=O)OC(C)(C)C)CC=C1N(Cc1ccc(OC)cc1)C(=O)[C@H]2CC(=O)NCc1ccc(C)o1	-1.3	-2.6	-1.3	-1.6	x	-2.6	x	x
CC(C)N(C[C@@H]1CSCCS(=O)(=O)N1)C(C)C	1.8	-2.5	-1.0	-2.8	x	1.3	x	x
C#CCN1CC(N(C)CCOC(=O)c2cc(C)cc(C)c2)CS1(=O)=O (configuration not stated)	0.7	-4.0	-1.1	-3.7	x	-2.7	x	x
Clc1ccc(CSc2ccc(-c3ccccn3)nn2)cc1	0.7	1.1	-0.7	5.1	2.1	3.9	x	x
SMILES	DAX1 inh-1	SMARCA2 activ	ssDAF12 agonist	hgDAF-12 ag	DAX1 inh-2	hcDAF12 agonist	hgDAF12 ag	LXRb DAF12 ctr
C#CCNC(=O)C[C@H]1C[C@@]2(C(=O)OC)C(=C[C@H](C(C)C)O[C@@H]2C2CC2)N(CCCCCCCC)C1=O	-1.8	-2.0	-1.1	13.6*	x	-2.9	-1.0	0.0
O=C(Nc1ccc(SC(F)F)cc1)c1ccc(F)cc1	3.0	1.5	-0.1	13.6*	2.1	2.8	13.6*	0.6
N#Cc1c(NC(=O)c2ccccc2)sc2c1CCC2	-0.2	1.4	0.6	16.1*	-0.7	5.7*	22.8*	0.6
CCOc1cccc(-c2nnc3n2N=C(c2ccc(OC)cc2)CS3)c1	-3.4	-2.8	-2.2	-0.9	x	-4.1	x	x
CC(C)(C)c1ccc(OCCn2ccccc2=O)cc1	2.9	3.0	-0.1	15.6*	1.2	6.2*	17.3*	0.7
Cc1ccc2nc(NC(=O)CCn3cccc3)sc2c1	2.7	1.1	-1.7	14.8*	1.9	2.1	8.8	0.2
O=C(/C=C/c1cccc(F)c1)Nc1nccs1	3.0	4.5	0.4	14.8*	2.2	5.0	14.7*	0.6
N#CCC[C@@H]1CC[C@]2(CCCN(C(=O)c3ccco3)C2)O1	-0.9	-1.4	-1.2	3.0	x	-0.7	x	x
Cc1nnc(SCC(=O)NNC(=O)c2ccccc2)n1Cc1ccccc1	-0.2	1.6	-1.5	4.3	0.2	-1.2	x	x
C/C(CC(=O)Nc1c(C)cc(C)cc1C)=N\NC(=O)OC(C)(C)C	1.3	3.7	-0.3	13.4*	3.2	0.9	0.7	0.0
Cc1cccnc1NC(=O)c1ccc(S(=O)(=O)N2CCCCCC2)cc1	-0.3	-0.9	-0.8	1.2	1.2	-0.1	x	x
COc1ccc(/C=N/Nc2ncc(Br)cn2)c(OC)c1	1.9	4.9	-0.3	16.3*	2.7	0.5	14.7*	0.6
O=C(c1cc(-c2ccccc2)on1)N1CCCCCC1	1.7	4.7	-0.1	13.3*	0.5	4.2	14.8*	0.8
O=C(NC1CCCC1)c1cc(-c2ccc(F)cc2)on1	2.2	4.7	-0.3	23.5*	5.8*	1.1	37.4*	0.6
Clc1ccc(COn2nnc3ccccc32)c(Cl)c1	4.0*	7.3	0.1	13.6*	4.5*	5.3	17.9*	0.6
Cc1nn(-c2cccc([N+](=O)[O-])c2)c(N)c1-c1ccccc1	1.4	1.9	-1.0	14.5*	1.1	0.8	11.0*	0.3
COc1ccc(NC(=S)Nc2ncccc2C)cc1OC	2.5	3.2	-0.5	20.8*	1.8	3.1	5.5	0.1
COCCCNC(=O)/C=C/c1c(Cl)cccc1Cl	-0.1	0.2	-1.1	4.5	-0.3	-1.4	x	x

High-throughput results (PubChem)
